Experimental data taken from PubChem BioAssay (Tox21).
Results filed as inconclusive are left out. The source made the active and inactive calls. Unless noted, calls come from the whole dose curve; as a rule, active = well fitted curve in the direction sought with a large enough effect in the repeat runs; inconclusive = weak or mixed curves; inactive = no such curve, though single readings can be large; an effect the other way counts as inactive or inconclusive.

Tests used:
[1] = target: Thyrotropin receptor (Homo sapiens) (UniProt P16473); test: qHTS assay to identify small molecule antagonists of the thyroid stimulating hormone receptor (TSHR) signaling pathway (AID 1259385; calls by dose curve; note: nearly all actives have a fitted effect of over 20% in size)
Summary of the method: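 TSHR-HEK293 cells (800/well) plated 18 h, then compounds with Ro20-1724 and TSH at 1.5 ng/mL final, 30 min at room temperature. cAMP quantified by HTRF (cAMP-d2/anti-cAMP-cryptate, 1 h); 15 concentrations in triplicate.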

[2] = qHTS assay to identify small molecule agonists of the estrogen receptor alpha (ER-alpha) signaling pathway in the presence of an antagonist - cell viability counter screen (AID 1259386);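 note: series mostly up to about 92 µM; cells exposed to compounds for 22 h at 37 °C before the viability read; nearly all actives have a fitted effect of over 30% in size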
Summary of the method: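 Using estrogen-depleted VM7Luc4E2 cells, the 15-concentration compound series was applied together with 10.0nM ICI-182,780 and incubated 22hr at 37C/5% CO2. Cell viability was then scored by CellTiter-Fluor.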

[3] = target: Progesterone receptor (Homo sapiens) (UniProt P06401); test: qHTS assay to identify small molecule agonists of the progesterone receptor (PR) signaling pathway (AID 1346784; calls by dose curve; note: nearly all actives have a fitted effect of over 30% in size; note: potency is the fitted concentration of half-maximal effect)
Summary of the method: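 Fluorescence from LiveBLAzer B/G FRET substrate cleavage (2 hr, RT) reported PR activation in PR-UAS-bla HEK 293T cells treated 16 hr at 37C/5% CO2 with compounds; medium contained 2% charcoal-stripped FBS.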

[4] = target: Progesterone receptor (Homo sapiens) (UniProt P06401); test: qHTS assay to identify small molecule antagonists of the progesterone receptor (PR) signaling pathway (AID 1346795; active = well fitted inhibition curve with a large enough effect in the signal ratio in the repeat runs, not every such curve was filed as active; the % refers to the signal ratio)
Summary of the method: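 Fluorescence intensity measured 2 hr after adding beta-lactamase FRET substrate to PR-UAS-bla HEK293T cells that had been co-treated 16 hr with compound and 1 nM R5020 (final concentration) in 2% charcoal-stripped FBS.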

[5] = qHTS assay to identify small molecule antagonists of the progesterone receptor (PR) signaling pathway - cell viability counter screen (AID 1346798); note: series mostly up to about 92 µM; nearly all actives have a fitted effect of over 50% in size
Summary of the method: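 CellTiter-Glo luminescence; PR-UAS-bla HEK293T, 3,000 cells/well; compound + R5020, 16 hr, 37C/5% CO2; 30 min RT before read.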

[6] = qHTS assay to identify small molecule agonists of the progesterone receptor (PR) signaling pathway - cell viability counter screen (AID 1346799; calls by dose curve; note: nearly all actives have a fitted effect of over 45% in size)
Summary of the method: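 In parallel with the beta-lactamase readout, cytotoxicity toward PR-UAS-bla HEK293T cells was measured by CellTiter-Glo luminescence following 16 hr compound incubation in 2% charcoal-stripped FBS medium.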

[7] = qHTS assay to identify small molecule antagonists of the TGF-beta/Smad signaling pathway - cell viability counter screen (AID 1346824); note: nearly all actives have a fitted effect of over 50% in size
Summary of the method: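 SBE-bla HEK 293T cells, incubated overnight, then compound plus 0.25 ng/mL TGF-beta1 (stock added) for 5 hr at 37 C. Viability was read in the same wells by CellTiter-Glo luminescence after 30 min at room temperature.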

[8] = qHTS assay to identify small molecule agonists of the TGF-beta/Smad signaling pathway - cell viability counter screen (AID 1346829); note: top concentration of the series differs between compounds; nearly all actives have a fitted effect of over 45% in size
Summary of the method: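 In parallel with the Smad reporter read, viability of HEK 293T cells stably carrying SBE-bla is quantified by ATP luminescence following 5 hr compound treatment.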

[9] = qHTS assay to identify small molecule agonists of the TGF-beta/Smad signaling pathway (AID 1346859; active = well fitted activation curve with a large enough effect in the signal ratio in the repeat runs, not every such curve was filed as active; the % refers to the signal ratio; note: series mostly up to about 77 µM)
Summary of the method: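 After overnight seeding, SBE-bla HEK 293T cells are dosed with compounds in DMSO and kept 5 hr at 37 C, 5% CO2. LiveBLAzer-type FRET substrate is then applied for 2 hr at room temperature.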

[10] = target: Thyrotropin-releasing hormone receptor (Homo sapiens) (UniProt P34981); test: qHTS assay to identify small molecule antagonists of the thyrotropin-releasing hormone receptor (TRHR) signaling pathway (AID 1346877; active = well fitted inhibition curve with a large enough effect in the repeat runs, not every such curve was filed as active; note: series mostly up to about 51 µM)
Summary of the method: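 Calcium signal in dye-loaded TRHR/HEK293 cells; compounds added 5 min before TRH (1 nM final); fluorescence monitored 3 min at 1 s steps.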

[11] = target: Thyrotropin-releasing hormone receptor (Homo sapiens) (UniProt P34981); test: qHTS assay to identify small molecule agonists of the thyrotropin-releasing hormone receptor (TRHR) signaling pathway (AID 1346891; calls by dose curve;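 note: HEK293 cells expressing TRHR with calcium dye readout; series mostly up to about 58 µM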)
Summary of the method: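 Compounds were tested as agonists at 15 concentrations, in triplicate, on TRHR-Hek293 cells; calcium-sensitive dye fluorescence was recorded for 3 min following addition.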

[12] = Human pregnane X receptor (PXR) small molecule agonists, qHTS cell viability counter screen (AID 1346977); note: nearly all actives have a fitted effect of over 50% in size
Summary of the method: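 Viability counter screen: CellTiter-Fluor signal in PXR-Luc HepG2 cells, 24hr compound exposure, 37C, 5% CO2.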

[13] = Caspase-3/7 induction in HepG2 cells by small molecules, qHTS assay (AID 1346978); note: nearly all actives have a fitted effect of over 15% in size
Summary of the method: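 Wild-type HepG2 cells, 2,000/well, settled 5 hr at 37 C and 5% CO2, then compound-treated for 17 hr; caspase-3/7 activity read by luminescent Caspase-Glo 3/7 after 30 min at room temperature.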

[14] = Caspase-3/7 induction in CHO-K1 cells by small molecules, qHTS cell viability counter screen (AID 1346979); note: nearly all actives have a fitted effect of over 35% in size
Summary of the method: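 Viability readout by fluorescence (CellTiter-Fluor) on wild-type CHO-K1 cells exposed for 16hr at 37C and 5% CO2 to compounds delivered in DMSO; reagent incubated 1hr before reading.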

[15] = Caspase-3/7 induction in CHO-K1 cells by small molecules, qHTS assay (AID 1346980); note: nearly all actives have a fitted effect of over 15% in size
Summary of the method: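 Wild-type CHO-K1 cells exposed to compounds for 17hr at 37 C, 5% CO2. Caspase-3/7 activity then measured by Caspase-Glo 3/7 luminescence after 30min at room temperature.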

[16] = Caspase-3/7 induction in HepG2 cells by small molecules, qHTS cell viability counter screen (AID 1346981); note: series mostly up to about 92 µM; nearly all actives have a fitted effect of over 30% in size
Summary of the method: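 After a 5-hr attachment period at 37 C and 5% CO2, wild-type HepG2 cells received compounds in DMSO. Sixteen hours later CellTiter-Fluor was dispensed and the fluorescent signal quantified after a further hour.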

[17] = target: Nuclear receptor subfamily 1 group I member 2 (Homo sapiens) (UniProt O75469); test: Human pregnane X receptor (PXR) small molecule agonists, qHTS assay (AID 1346982); note: nearly all actives have a fitted effect of over 35% in size
Summary of the method: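 Tox21 qHTS; PXR-Luc HepG2; compounds pinned from DMSO; 24 hr, 37 C; ONE-Glo luciferase detection, 30 min room temperature.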

[18] = target: Nuclear receptor subfamily 1 group I member 2 (Rattus norvegicus) (UniProt Q9R1A7); test: Rat pregnane X receptor (rPXR) activation by small molecules, qHTS assay (AID 1346983); conditions: rPXR luciferase reporter cells, One-Glo luminescence, 24 h; max activation: hits give high values; note: nearly all actives have a fitted effect of over 20% in size
Summary of the method: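 Cell-based rPXR activation assay: rPXR cells, 2,000 per well, rested 5hr at 37 C, then exposed to compounds in DMSO for 24 hr at 37 C. Luciferase activity read by One-Glo luminescence after 30 min at room temperature.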

[19] = target: Nuclear receptor subfamily 1 group I member 2 (Homo sapiens) (UniProt O75469); test: CYP3A4 induction through human pregnane X receptor (PXR) by small molecules, qHTS assay (AID 1346984); note: nearly all actives have a fitted effect of over 40% in size
Summary of the method: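 Cells (DPX-2; HepG2 with PXR element plus CYP3A4-promoter luciferase) settled 5hr, then were treated 24hr at 37C. A 3hr, 3uM-final Luciferin-IPA step preceded luminescence measurement with One-Glo.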

[20] = target: Nuclear receptor subfamily 1 group I member 2 (Homo sapiens) (UniProt O75469); test: Human pregnane X receptor (PXR) activation by small molecules, qHTS assay (AID 1346985); note: nearly all actives have a fitted effect of over 40% in size
Summary of the method: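 DPX-2 cells (HepG2 co-transfected with a PXR response element and a CYP3A4-promoter luciferase construct) were seeded at 2,000 per well, rested 5 hr at 37C, then exposed to DMSO-dissolved compounds for 24 hr. Activation was read as luciferase luminescence.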
% is set by controls: 0 for no effect and ±100 for the full control effect.

Sequence of Nuclear receptor subfamily 1 group I member 2 (Homo sapiens) (O75469 whole entry, looked up): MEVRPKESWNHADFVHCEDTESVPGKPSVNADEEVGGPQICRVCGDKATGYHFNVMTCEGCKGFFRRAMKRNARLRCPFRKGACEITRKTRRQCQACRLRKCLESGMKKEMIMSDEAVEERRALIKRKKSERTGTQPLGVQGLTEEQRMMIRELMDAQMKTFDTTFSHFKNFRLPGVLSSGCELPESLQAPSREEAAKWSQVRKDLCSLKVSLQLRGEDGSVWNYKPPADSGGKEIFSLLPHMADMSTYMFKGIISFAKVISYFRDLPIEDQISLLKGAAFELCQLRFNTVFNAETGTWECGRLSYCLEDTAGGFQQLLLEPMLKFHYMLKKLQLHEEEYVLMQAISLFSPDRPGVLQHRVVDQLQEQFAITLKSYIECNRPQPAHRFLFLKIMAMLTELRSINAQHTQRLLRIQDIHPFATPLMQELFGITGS
Sequence of Thyrotropin receptor (Homo sapiens) (P16473 whole entry, looked up): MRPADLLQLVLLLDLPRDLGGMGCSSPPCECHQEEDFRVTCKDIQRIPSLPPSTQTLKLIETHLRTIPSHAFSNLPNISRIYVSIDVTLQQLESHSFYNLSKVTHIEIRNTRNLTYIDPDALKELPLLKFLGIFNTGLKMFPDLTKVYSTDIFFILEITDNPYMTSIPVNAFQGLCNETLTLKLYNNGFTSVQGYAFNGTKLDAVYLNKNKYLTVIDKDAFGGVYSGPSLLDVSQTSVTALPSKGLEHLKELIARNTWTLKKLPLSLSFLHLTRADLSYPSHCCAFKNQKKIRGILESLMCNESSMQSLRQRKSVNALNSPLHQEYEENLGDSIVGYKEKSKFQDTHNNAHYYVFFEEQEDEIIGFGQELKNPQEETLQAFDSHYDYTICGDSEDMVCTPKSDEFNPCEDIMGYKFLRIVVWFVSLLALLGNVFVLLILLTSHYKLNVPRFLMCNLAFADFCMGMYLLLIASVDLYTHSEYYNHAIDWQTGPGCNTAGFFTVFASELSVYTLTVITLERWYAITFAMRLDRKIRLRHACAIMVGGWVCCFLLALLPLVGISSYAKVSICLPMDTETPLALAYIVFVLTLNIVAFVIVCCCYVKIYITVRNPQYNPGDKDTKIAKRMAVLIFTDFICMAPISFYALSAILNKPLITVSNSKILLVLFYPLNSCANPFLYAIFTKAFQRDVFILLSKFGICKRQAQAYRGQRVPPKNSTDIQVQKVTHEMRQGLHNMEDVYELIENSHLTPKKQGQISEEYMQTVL
Sequence of Progesterone receptor (Homo sapiens) (P06401 whole entry, looked up): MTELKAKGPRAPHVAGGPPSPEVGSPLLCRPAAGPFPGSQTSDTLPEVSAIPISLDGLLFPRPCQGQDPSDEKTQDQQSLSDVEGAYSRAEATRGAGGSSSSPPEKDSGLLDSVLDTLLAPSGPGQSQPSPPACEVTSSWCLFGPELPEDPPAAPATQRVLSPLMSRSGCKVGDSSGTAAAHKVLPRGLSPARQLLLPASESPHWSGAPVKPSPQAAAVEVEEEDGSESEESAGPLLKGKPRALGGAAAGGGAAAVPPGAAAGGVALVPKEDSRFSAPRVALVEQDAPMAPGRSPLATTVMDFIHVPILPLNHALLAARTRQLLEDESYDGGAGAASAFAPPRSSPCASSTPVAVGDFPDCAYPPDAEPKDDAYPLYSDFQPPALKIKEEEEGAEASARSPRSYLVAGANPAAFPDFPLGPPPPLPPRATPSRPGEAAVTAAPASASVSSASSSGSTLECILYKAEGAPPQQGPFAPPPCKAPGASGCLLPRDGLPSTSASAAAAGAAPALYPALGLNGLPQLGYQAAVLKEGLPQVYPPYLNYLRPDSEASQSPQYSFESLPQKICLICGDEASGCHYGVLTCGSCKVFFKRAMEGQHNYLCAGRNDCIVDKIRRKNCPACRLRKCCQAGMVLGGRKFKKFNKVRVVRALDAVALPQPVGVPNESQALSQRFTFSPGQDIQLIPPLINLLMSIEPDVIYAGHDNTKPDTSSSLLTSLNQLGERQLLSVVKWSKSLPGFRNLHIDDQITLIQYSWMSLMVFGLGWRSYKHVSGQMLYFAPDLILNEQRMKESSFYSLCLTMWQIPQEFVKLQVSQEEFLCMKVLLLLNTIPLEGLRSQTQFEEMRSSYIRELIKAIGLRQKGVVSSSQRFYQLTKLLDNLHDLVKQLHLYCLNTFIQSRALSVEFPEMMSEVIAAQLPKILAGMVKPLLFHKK
Sequence of Thyrotropin-releasing hormone receptor (Homo sapiens) (P34981 whole entry, looked up): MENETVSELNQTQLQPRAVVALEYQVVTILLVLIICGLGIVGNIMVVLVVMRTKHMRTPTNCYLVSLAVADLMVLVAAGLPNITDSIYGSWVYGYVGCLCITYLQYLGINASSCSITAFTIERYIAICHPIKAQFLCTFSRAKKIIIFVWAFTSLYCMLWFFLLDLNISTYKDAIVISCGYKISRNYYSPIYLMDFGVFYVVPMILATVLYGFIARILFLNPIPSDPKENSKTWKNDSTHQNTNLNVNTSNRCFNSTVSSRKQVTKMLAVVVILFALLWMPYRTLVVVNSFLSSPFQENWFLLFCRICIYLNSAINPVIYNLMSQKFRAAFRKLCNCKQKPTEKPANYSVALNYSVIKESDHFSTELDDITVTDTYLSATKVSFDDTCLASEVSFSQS
Sequence of Nuclear receptor subfamily 1 group I member 2 (Rattus norvegicus) (Q9R1A7 whole entry, looked up): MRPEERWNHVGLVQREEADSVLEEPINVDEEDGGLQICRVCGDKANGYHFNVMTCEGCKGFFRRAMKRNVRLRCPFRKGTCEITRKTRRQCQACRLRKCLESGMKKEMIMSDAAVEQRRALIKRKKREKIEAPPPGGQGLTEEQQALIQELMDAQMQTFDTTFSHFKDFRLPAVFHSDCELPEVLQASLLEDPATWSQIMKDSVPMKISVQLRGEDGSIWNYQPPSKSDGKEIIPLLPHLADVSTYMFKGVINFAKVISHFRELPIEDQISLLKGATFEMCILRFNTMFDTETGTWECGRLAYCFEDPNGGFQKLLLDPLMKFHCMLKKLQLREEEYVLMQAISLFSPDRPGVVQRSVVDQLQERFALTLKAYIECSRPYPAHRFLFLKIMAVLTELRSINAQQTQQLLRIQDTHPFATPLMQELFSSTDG

NC(=O)c1ccccc1[N+](=O)[O-]
inactive: Potency [1] | Potency [2] | Potency [3] | Potency [4] | Potency [5] | Potency [6] | outcome [7] | Potency [8] | Potency [9] | outcome [10] | outcome [11] | Potency [12] | Potency [13] | Potency [14] | outcome [15] | Potency [16] | Potency [17]

CC(=O)c1ccc[nH]1
inactive: Potency [1] | Potency [2] | Potency [3] | Potency [4] | Potency [5] | Potency [6] | outcome [7] | Potency [8] | Potency [9] | outcome [10] | Potency [12] | Potency [13] | Potency [14] | outcome [15] | Potency [16] | Potency [17]

CC(C)(C)NCC(O)COc1cccc2c1C[C@H](O)[C@H](O)C2 (some centres undefined)
inactive: Potency [1] | Potency [2] | Potency [3] | Potency [4] | Potency [5] | Potency [6] | outcome [7] | Potency [8] | Potency [9] | Potency [12] | Potency [13] | Potency [14] | outcome [15] | Potency [16] | Potency [17] | max activation [18] -1.94% | Potency [19] | Potency [20]

CC12CC3CC(C)(C1)CC(N)(C3)C2
inactive: Potency [1] | Potency [2] | Potency [3] | Potency [4] | Potency [5] | Potency [6] | outcome [7] | Potency [8] | Potency [9] | Potency [13] | Potency [14] | outcome [15] | Potency [16] | Potency [17]

O=C(CCS)OCC(COC(=O)CCS)(COC(=O)CCS)COC(=O)CCS
inactive: Potency [1] | Potency [2] | Potency [3] | Potency [4] | Potency [5] | Potency [6] | outcome [7] | Potency [8] | Potency [9] | outcome [10] | outcome [11] | Potency [12] | Potency [13] | Potency [14] | outcome [15] | Potency [16] | Potency [17]

CN=C(N)NC(=O)Nc1c(C)cccc1C
inactive: Potency [1] | Potency [2] | Potency [3] | Potency [4] | Potency [5] | Potency [6] | outcome [7] | Potency [8] | Potency [9] | Potency [12] | Potency [13] | Potency [14] | outcome [15] | Potency [17]

O=c1[nH][nH]c(=O)c2cc([N+](=O)[O-])ccc12
inactive: Potency [1] | Potency [2] | Potency [3] | Potency [4] | Potency [5] | Potency [6] | outcome [7] | Potency [8] | Potency [9] | outcome [10] | outcome [11] | Potency [12] | Potency [13] | Potency [14] | outcome [15] | Potency [17]

CCCCCCCCCCCCCCN(C)C
active: Potency [3] 738 nM
inactive: activity change, negative = inhibition [1] -0.0954% [at 19 µM] | activity change, negative = cytotoxicity [2] -8.37% [at 19 µM] | activity change, negative = inhibition [4] 5.91% [at 18.9 µM] | activity change, negative = cytotoxicity [5] 2.26% [at 18.9 µM] | activity change, negative = cytotoxicity [6] 0% [at 19 µM] | viability change, negative = cytotoxic [7] -8.55% [at 15.8 µM] | activity change, negative = cytotoxicity [8] 4.77% [at 15.8 µM] | activation [9] -0.505% [at 15.8 µM] | activity, negative = inhibition [10] 0.781% [at 10.5 µM] | activation [11] 1.06% [at 11.8 µM] | activity change, negative = cytotoxicity [12] 0.682% [at 19 µM] | caspase activation [13] 1.09% [at 19 µM] | activity change, negative = cytotoxicity [14] 2.75% [at 19 µM] | caspase-3/7 activation [15] -1.58% [at 19 µM] | activity change, negative = cytotoxicity [16] -7.71% [at 19 µM] | activation [17] 8.78% [at 19 µM]
